Our source for the binding signal values is publication PMC7862700, “An all-to-all approach to the identification of sequence-specific readers for epigenetic DNA modifications on cytosine”.

What all share (experiment): DAPPL (digital affinity profiling via proximity ligation, sequencing); 10 mM Tris-HCl pH 7.5, 50 mM NaCl, 1 mM DTT, 4% glycerol, room temperature, 30 min; GST-TFs on glutathione beads, 16-mer random dsDNA library, 0.1% formaldehyde crosslink after washing; high values mean tight binding
Assay [1] concerns the target T1, FEV (Homo sapiens, UniProt Q99581 1-238).
T1 sequence: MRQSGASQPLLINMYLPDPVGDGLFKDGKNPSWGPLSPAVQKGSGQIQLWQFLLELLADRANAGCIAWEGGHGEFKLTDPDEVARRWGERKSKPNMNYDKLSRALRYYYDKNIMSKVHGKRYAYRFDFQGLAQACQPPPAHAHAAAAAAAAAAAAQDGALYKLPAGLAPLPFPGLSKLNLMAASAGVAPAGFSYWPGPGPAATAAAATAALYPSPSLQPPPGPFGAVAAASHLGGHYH
To be noted: protein: recombinant; tags: N-terminal GST; dsDNA, one strand shown. In short, it runs like this: (§1)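 Yeast served to express human transcription factors as GST fusions, which were then captured on glutathione beads and labelled with DNA barcodes. Pooled with a tag-only sample, they were incubated with 200 nmole of a 16-mer random double-stranded DNA library for 30 min at room temperature in Tris/NaCl/DTT/glycerol buffer, washed, crosslinked with 0.1% formaldehyde, ligated by proximity, amplified by PCR and sequenced. Dividing each hexamer's read frequency for a factor by its frequency for the tag-only sample gives the binding signal.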

Assay [2] addresses ETV5 (Homo sapiens, UniProt P41161 1-510). Particulars: protein: recombinant; tags: N-terminal GST; dsDNA, one strand shown. Summed up:
as §1

In assay [3] the target is HSF1 (Homo sapiens, UniProt Q00613 1-529). To be noted: protein: recombinant; tags: N-terminal GST; chain copies: 3; dsDNA, one strand shown. In short, it runs like this:
as §1

For assay [4], the target named is T2, SPIC (Homo sapiens, UniProt Q8N5J4 1-248).
T2 sequence: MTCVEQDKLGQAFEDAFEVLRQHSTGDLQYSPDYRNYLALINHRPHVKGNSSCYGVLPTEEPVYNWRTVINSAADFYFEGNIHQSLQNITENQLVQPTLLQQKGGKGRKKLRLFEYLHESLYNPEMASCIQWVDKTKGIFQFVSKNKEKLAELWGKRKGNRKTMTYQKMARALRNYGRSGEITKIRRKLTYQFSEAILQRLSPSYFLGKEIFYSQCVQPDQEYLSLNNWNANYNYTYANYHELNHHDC
Particulars: protein: recombinant; tags: N-terminal GST; dsDNA, one strand shown. In short, it runs like this: as §1

For assay [5], the target named is ELF4 (Homo sapiens, UniProt Q99607 1-663). To be noted: protein: recombinant; tags: N-terminal GST; dsDNA, one strand shown. In short, it runs like this:
as §1

The target of assay [6] is T3, ELK4 (Homo sapiens, UniProt P28324-2 1-405).
T3 sequence: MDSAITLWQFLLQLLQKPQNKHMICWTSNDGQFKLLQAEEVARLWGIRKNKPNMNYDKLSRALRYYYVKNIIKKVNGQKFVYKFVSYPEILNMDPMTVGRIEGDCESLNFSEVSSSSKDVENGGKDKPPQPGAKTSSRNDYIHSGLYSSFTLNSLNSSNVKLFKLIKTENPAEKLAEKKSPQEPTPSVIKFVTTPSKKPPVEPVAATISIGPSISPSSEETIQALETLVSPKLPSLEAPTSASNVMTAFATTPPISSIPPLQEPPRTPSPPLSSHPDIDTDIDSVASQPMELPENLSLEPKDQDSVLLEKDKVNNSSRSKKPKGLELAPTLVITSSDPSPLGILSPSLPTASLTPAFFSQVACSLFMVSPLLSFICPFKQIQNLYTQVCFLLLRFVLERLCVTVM
Particulars: protein: recombinant; tags: N-terminal GST; dsDNA, one strand shown. Summed up: as §1

Assay [7] concerns the target T4, ETV2 (Homo sapiens, UniProt O00321 1-342).
T4 sequence: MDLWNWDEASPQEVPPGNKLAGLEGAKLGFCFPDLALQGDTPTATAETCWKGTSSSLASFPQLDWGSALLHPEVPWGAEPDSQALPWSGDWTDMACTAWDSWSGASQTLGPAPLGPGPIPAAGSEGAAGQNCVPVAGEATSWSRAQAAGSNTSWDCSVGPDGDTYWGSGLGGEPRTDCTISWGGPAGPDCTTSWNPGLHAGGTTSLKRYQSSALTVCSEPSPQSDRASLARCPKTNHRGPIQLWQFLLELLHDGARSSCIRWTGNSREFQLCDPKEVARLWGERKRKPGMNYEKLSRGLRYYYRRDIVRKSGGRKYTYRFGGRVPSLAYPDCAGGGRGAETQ
To be noted: protein: recombinant; tags: N-terminal GST; dsDNA, one strand shown. Summed up: as §1

Assay [8] concerns the target T5, ELF3 (Homo sapiens, UniProt P78545 1-371).
T5 sequence: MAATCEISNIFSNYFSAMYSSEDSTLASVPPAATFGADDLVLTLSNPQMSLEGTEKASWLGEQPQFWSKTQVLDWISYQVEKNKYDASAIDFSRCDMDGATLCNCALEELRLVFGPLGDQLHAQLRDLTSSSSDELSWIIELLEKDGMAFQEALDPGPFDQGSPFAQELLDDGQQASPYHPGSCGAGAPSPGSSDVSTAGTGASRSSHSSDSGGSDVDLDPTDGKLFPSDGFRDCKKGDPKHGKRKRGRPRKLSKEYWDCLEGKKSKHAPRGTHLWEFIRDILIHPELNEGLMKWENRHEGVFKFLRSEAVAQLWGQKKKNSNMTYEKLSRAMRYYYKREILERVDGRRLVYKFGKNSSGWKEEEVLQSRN
Particulars: protein: recombinant; tags: N-terminal GST; dsDNA, one strand shown. In short, it runs like this: as §1

For assay [9], the target named is CRX (Homo sapiens, UniProt O43186 1-299). Particulars: protein: recombinant; tags: N-terminal GST; dsDNA, one strand shown. In short, it runs like this:
as §1

Assay [10] concerns the target ETV1 (Homo sapiens, UniProt P50549 1-477). To be noted: protein: recombinant; tags: N-terminal GST; dsDNA, one strand shown. In short, it runs like this: as §1
Assay [11] deals with T6, ERF (Homo sapiens, UniProt P50548 1-548).
T6 sequence: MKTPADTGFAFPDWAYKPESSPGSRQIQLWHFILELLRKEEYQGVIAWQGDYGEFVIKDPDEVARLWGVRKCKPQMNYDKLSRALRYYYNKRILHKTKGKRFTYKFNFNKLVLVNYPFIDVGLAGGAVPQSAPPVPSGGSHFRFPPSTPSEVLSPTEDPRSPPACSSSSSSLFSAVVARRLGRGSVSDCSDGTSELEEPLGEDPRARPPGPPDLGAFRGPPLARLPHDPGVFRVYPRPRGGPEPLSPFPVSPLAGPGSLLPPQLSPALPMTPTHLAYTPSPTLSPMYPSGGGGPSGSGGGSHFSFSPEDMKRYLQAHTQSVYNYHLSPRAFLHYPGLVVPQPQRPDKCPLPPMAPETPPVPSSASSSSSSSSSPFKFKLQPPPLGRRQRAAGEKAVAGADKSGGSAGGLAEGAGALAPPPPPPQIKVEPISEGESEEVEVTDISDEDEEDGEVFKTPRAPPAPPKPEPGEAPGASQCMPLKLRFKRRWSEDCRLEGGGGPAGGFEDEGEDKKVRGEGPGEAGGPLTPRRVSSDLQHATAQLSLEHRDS
Particulars: protein: recombinant; tags: N-terminal GST; dsDNA, one strand shown. Summed up: as §1

Assay [12] has as its target T7, ETV3L (Homo sapiens, UniProt Q6ZN32 1-361).
T7 sequence: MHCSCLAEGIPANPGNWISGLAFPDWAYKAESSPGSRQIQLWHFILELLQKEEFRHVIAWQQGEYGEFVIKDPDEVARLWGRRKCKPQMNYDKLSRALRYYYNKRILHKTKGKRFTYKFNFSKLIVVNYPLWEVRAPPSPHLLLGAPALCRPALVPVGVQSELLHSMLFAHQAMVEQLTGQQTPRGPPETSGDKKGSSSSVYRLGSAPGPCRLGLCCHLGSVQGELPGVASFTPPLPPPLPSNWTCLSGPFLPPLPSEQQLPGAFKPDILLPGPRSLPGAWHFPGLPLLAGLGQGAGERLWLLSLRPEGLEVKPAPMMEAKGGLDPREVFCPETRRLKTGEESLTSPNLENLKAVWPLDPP
Particulars: protein: recombinant; tags: N-terminal GST; dsDNA, one strand shown. Summed up:
as §1

For assay [13], the target named is T8, ETS2 (Homo sapiens, UniProt P15036 1-469).
T8 sequence: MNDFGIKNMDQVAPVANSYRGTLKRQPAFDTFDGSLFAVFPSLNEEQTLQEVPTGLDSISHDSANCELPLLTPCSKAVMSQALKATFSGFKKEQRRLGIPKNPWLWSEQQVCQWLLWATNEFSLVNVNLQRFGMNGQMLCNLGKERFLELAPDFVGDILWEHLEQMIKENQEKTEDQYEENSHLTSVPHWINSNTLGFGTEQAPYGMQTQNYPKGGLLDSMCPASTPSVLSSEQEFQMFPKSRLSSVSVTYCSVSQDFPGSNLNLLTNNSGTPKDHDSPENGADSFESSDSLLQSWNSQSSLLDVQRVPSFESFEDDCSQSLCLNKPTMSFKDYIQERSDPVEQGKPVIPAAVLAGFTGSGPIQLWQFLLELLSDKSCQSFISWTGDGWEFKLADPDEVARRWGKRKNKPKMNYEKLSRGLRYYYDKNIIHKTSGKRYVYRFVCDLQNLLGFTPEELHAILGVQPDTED
To be noted: protein: recombinant; tags: N-terminal GST; dsDNA, one strand shown. In short, it runs like this:
as §1

For assay [14], the target named is T9, SPDEF (Homo sapiens, UniProt O95238 1-335).
T9 sequence: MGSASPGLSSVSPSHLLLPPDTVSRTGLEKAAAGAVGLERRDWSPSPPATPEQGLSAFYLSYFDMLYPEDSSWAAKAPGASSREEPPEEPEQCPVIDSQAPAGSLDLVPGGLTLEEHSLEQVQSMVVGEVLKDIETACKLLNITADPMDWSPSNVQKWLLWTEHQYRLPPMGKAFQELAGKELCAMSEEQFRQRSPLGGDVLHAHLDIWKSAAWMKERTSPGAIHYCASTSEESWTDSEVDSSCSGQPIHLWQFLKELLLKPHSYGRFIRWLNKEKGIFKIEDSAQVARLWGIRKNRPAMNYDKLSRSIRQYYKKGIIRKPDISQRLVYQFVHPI
To be noted: protein: recombinant; tags: N-terminal GST; dsDNA, one strand shown. Summed up: as §1

Assay [15] concerns the target T10, ETV7 (Homo sapiens, UniProt Q9Y603 1-341).
T10 sequence: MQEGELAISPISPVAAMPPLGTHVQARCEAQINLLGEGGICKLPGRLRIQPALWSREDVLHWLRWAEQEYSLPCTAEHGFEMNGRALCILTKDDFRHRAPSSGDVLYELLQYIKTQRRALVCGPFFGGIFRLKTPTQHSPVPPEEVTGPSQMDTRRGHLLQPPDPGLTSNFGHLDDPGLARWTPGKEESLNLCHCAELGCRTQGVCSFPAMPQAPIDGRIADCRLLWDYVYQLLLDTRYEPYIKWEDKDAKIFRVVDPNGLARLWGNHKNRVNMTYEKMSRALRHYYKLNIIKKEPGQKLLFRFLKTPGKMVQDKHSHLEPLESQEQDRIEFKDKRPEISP
To be noted: protein: recombinant; tags: N-terminal GST; dsDNA, one strand shown. In short, it runs like this:
as §1

Assay [16] deals with T11, ELF5 (Homo sapiens, UniProt Q9UKW6-2 1-255).
T11 sequence: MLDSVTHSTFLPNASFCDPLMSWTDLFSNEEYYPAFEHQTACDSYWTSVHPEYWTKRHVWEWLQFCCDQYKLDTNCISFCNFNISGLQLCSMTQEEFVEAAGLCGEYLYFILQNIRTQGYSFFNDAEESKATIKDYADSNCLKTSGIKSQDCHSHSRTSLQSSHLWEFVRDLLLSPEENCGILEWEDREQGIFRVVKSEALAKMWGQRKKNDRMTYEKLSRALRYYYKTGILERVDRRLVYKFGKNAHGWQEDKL
Particulars: protein: recombinant; tags: N-terminal GST; dsDNA, one strand shown. Summed up: as §1

Assay [17] deals with T12, ETV3 (Homo sapiens, UniProt P41162-2 1-143).
T12 sequence: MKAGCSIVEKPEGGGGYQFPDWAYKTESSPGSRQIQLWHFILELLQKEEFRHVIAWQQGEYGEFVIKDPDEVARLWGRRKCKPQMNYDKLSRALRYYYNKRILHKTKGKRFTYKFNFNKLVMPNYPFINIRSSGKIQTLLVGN
To be noted: protein: recombinant; tags: N-terminal GST; dsDNA, one strand shown. In short, it runs like this: as §1

In assay [18] the target is ETV6 (Homo sapiens, UniProt P41212 1-452). To be noted: protein: recombinant; tags: N-terminal GST; dsDNA, one strand shown. Summed up:
as §1

HSF1, sequence (Q00613 whole entry): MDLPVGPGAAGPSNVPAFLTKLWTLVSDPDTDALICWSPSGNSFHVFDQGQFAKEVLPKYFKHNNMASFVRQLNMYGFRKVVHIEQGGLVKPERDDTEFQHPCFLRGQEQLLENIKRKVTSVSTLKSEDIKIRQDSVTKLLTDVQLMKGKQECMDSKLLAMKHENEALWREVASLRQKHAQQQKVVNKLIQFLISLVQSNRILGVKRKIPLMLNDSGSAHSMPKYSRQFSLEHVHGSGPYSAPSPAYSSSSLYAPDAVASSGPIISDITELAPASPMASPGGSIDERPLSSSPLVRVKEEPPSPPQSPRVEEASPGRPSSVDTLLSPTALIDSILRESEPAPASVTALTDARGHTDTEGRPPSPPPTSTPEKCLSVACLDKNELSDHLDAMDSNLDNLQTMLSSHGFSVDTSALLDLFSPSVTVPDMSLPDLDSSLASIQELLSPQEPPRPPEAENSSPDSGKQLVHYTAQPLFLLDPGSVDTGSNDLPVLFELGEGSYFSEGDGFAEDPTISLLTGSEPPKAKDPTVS
ETV6, sequence (P41212 whole entry): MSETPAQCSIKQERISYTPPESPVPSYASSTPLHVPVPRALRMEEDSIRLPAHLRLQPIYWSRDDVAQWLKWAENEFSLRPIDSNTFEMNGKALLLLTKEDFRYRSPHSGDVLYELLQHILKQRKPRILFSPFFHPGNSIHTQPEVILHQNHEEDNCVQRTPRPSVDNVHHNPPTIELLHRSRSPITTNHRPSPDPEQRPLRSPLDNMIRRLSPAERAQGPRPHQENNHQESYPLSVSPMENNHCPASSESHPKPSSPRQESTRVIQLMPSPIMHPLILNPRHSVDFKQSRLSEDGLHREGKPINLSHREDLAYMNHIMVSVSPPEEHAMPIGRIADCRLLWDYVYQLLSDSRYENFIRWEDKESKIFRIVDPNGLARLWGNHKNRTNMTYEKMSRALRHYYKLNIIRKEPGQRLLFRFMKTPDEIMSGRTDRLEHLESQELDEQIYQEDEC
ETV5, sequence (P41161 whole entry): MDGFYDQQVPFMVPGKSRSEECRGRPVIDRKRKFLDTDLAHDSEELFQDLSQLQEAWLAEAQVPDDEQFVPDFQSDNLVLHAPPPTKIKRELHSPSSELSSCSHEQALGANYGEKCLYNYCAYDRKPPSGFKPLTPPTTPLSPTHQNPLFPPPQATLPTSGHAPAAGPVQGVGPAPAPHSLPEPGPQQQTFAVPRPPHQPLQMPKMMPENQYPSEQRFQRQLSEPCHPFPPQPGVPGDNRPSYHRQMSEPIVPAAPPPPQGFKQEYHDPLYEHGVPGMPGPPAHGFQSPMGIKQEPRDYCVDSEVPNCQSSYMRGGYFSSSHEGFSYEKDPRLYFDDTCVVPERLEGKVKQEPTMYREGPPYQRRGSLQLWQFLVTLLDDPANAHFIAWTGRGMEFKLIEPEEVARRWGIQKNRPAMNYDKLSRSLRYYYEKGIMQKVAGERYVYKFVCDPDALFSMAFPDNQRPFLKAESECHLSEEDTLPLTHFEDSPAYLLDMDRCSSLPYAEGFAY
ELF4, sequence (Q99607 whole entry): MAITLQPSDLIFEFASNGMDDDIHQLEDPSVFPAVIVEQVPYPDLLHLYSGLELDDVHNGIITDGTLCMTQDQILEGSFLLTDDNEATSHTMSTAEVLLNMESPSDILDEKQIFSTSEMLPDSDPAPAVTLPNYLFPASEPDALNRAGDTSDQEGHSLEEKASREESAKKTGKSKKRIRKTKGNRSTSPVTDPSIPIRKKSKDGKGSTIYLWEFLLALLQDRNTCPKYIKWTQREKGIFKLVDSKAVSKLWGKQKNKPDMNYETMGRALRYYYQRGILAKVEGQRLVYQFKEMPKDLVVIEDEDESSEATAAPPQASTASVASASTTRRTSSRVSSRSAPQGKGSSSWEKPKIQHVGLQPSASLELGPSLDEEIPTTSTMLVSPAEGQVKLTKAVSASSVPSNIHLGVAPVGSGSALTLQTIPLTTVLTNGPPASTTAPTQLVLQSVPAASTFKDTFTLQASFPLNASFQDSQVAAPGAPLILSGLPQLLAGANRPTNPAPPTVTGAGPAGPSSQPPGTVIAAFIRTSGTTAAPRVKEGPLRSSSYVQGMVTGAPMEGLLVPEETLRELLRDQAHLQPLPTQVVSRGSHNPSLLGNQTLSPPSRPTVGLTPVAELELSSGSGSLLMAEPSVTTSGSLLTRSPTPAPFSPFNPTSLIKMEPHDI
ETV1, sequence (P50549 whole entry): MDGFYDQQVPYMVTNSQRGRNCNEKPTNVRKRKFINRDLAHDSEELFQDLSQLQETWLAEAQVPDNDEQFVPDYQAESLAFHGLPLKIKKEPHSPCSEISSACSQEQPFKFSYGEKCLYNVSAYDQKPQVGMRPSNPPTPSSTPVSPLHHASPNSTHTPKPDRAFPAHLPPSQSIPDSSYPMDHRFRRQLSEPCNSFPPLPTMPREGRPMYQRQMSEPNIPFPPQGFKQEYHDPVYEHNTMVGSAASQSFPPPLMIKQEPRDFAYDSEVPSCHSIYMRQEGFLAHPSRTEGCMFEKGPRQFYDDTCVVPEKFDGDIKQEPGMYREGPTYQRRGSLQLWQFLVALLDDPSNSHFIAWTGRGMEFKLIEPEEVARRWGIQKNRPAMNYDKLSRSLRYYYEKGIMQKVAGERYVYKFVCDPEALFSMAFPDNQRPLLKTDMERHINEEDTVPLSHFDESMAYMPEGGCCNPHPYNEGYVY
CRX, sequence (O43186 whole entry): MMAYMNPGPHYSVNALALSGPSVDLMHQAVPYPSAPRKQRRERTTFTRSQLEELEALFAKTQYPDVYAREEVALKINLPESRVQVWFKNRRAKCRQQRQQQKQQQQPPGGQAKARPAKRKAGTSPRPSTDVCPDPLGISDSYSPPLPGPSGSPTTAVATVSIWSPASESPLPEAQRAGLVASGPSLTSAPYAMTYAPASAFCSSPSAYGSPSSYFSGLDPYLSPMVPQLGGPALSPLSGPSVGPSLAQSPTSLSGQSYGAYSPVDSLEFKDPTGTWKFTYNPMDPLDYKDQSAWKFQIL

For the sequence TGCCTC, the binding signal was 1.32 fold enrichment (6-mer frequency, TF over GST control) in assay [1]; 1.37 fold enrichment (6-mer frequency, TF over GST control) in assay [2]; 1.14 fold enrichment (6-mer frequency, TF over GST control) in assay [3]; 1.4 fold enrichment (6-mer frequency, TF over GST control) in assay [4]; 1.34 fold enrichment (6-mer frequency, TF over GST control) in assay [5]; 1.28 fold enrichment (6-mer frequency, TF over GST control) in assay [6]. The binding signal was 1.3 fold enrichment (6-mer frequency, TF over GST control) in assay [7]; 1.52 fold enrichment (6-mer frequency, TF over GST control) in assay [8]; 1.06 fold enrichment (6-mer frequency, TF over GST control) in [9]; 1.24 fold enrichment (6-mer frequency, TF over GST control) in assay [10]; 1.4 fold enrichment (6-mer frequency, TF over GST control) in [11]; 1.32 fold enrichment (6-mer frequency, TF over GST control) in assay [12]. Besides, the binding signal in [13] was 1.22 fold enrichment (6-mer frequency, TF over GST control); in assay [14] it was 1.39 fold enrichment (6-mer frequency, TF over GST control); in assay [15], 1.35 fold enrichment (6-mer frequency, TF over GST control); in assay [16], 1.4 fold enrichment (6-mer frequency, TF over GST control); in [17] it was 1.39 fold enrichment (6-mer frequency, TF over GST control); in assay [18] it was 1.36 fold enrichment (6-mer frequency, TF over GST control).
